Reference: PubChem BioAssay AID1159580 (chemical genetic matrix, 2015)
In all, about 5,500 compounds went through this assay and about 2,000 (36%) were called active. Not shown: some 18% with an inconclusive outcome. Cut-off read from the data, not from the text of the source: active = normalized growth mostly below about 0.91 (no sharp cut-off); inconclusive = no clear call, values can overlap the other calls; inactive = mostly above about 0.92. This is one part of the list.

Assay: chemical genetic growth profiling, strain panel (AID 1159580);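 note: tested at 20 µM; growth read once vehicle control cultures reached saturation at 30 °C; 1 = growth at the plate median or of vehicle wells; lower values mean less growth of the strain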
Settings: growth OD
[1] = S. cerevisiae deletion strains, locus YAL013W, strain DEP1, stronger effect = lower value
[2] = S. cerevisiae deletion strains, locus YAL040C, strain CLN3, stronger effect = lower value
[3] = S. cerevisiae deletion strains, locus YCL061C, strain MRC1 (second series), stronger effect = lower value
[4] = S. cerevisiae deletion strains, locus YDR363W, strain ESC2, stronger effect = lower value
[5] = S. cerevisiae deletion strains, locus YER002W, strain NOP16, stronger effect = lower value
[6] = S. cerevisiae deletion strains, locus YGR229C, strain SMI1, stronger effect = lower value
[7] = S. cerevisiae deletion strains, locus YMR307W, strain GAS1, stronger effect = lower value
[8] = S. cerevisiae deletion strains, locus YNL153C, strain GIM3, stronger effect = lower value
[9] = S. cerevisiae deletion strains, locus YNL175C, strain NOP13, stronger effect = lower value
[10] = S. cerevisiae deletion strains, locus YNL197C, strain WHI3, stronger effect = lower value
[11] = S. cerevisiae deletion strains, locus YNL224C, strain SQS1, stronger effect = lower value
[12] = S. cerevisiae deletion strains, locus YNL322C, strain KRE1, stronger effect = lower value
[13] = S. cerevisiae deletion strains, locus YOR083W, strain WHI5 (second series), stronger effect = lower value
[14] = S. cerevisiae deletion strains, locus YPL241C, strain CIN2, stronger effect = lower value
[15] = S. cerevisiae deletion strains, locus YGR078C, strain PAC10, stronger effect = lower value
[16] = S. cerevisiae deletion strains, locus YBR229C, strain ROT2, stronger effect = lower value
[17] = S. cerevisiae deletion strains, locus YDL101C, strain DUN1, stronger effect = lower value
[18] = S. cerevisiae deletion strains, locus YDL134C, strain PPH21, stronger effect = lower value
[19] = S. cerevisiae deletion strains, locus YDR150W, strain NUM1, stronger effect = lower value
[20] = S. cerevisiae deletion strains, locus YEL061C, strain CIN8, stronger effect = lower value
[21] = S. cerevisiae deletion strains, locus YHR030C, strain SLT2, stronger effect = lower value
[22] = S. cerevisiae deletion strains, locus YHR087W, strain rtc3, stronger effect = lower value
[23] = S. cerevisiae deletion strains, locus YJL187C, strain SWE1, stronger effect = lower value
[24] = S. cerevisiae deletion strains, locus YJR043C, strain POL32, stronger effect = lower value
[25] = S. cerevisiae deletion strains, locus YJR075W, strain HOC1, stronger effect = lower value
[26] = S. cerevisiae deletion strains, locus YLR039C, strain RIC1, stronger effect = lower value
[27] = S. cerevisiae deletion strains, locus YLR058C, strain SHM2 (second series), stronger effect = lower value
[28] = S. cerevisiae deletion strains, locus YLR085C, strain ARP6, stronger effect = lower value
[29] = S. cerevisiae deletion strains, locus YLR262C, strain YPT6, stronger effect = lower value
[30] = S. cerevisiae deletion strains, locus YML094W, strain GIM5, stronger effect = lower value
[31] = S. cerevisiae deletion strains, locus YMR219W, strain ESC1, stronger effect = lower value
[32] = S. cerevisiae deletion strains, locus YMR263W, strain SAP30, stronger effect = lower value
[33] = S. cerevisiae deletion strains, locus YNL298W, strain CLA4 (second series), stronger effect = lower value
[34] = S. cerevisiae deletion strains, locus YNR030W, strain Alg12, stronger effect = lower value
[35] = S. cerevisiae deletion strains, locus YPL055C, strain LGE1, stronger effect = lower value
[36] = S. cerevisiae deletion strains, locus YPR135W, strain CTF4, stronger effect = lower value
[37] = S. cerevisiae strains, strain wild type, stronger effect = lower value
[38] = S. cerevisiae deletion strains, locus YHR079C, strain IRE1, stronger effect = lower value
[39] = S. cerevisiae deletion strains, locus YJL095W, strain BCK1, stronger effect = lower value
[40] = S. cerevisiae deletion strains, locus YJR066W, strain TOR1, stronger effect = lower value
[41] = S. cerevisiae deletion strains, locus YLR113W, strain HOG1, stronger effect = lower value
[42] = S. cerevisiae deletion strains, locus YNL183C, strain NPR1, stronger effect = lower value
[43] = S. cerevisiae deletion strains, locus YOR231W, strain MKK1, stronger effect = lower value
[44] = S. cerevisiae deletion strains, locus YPL256C, strain CLN2, stronger effect = lower value

Measured: normalized growth

NC(Cc1cccc(-c2ccccc2CP(=O)(O)O)c1)C(=O)O (stereo unspecified)
inactive: [1] 0.998 | [2] 1 | [3] 1 | [4] 0.983 | [5] 1.02 | [6] 1.01 | [7] 0.989 | S. cerevisiae deletion strains, locus YNL128W, strain TEP1, stronger effect = lower value 0.994 | [8] 1.04 | [9] 0.998 | [10] 0.995 | [11] 1 | [12] 1 | [13] 0.989 | [14] 1

C[C@H](Cc1ccccc1)Nc1ncnc2c1ncn2[C@@H]1O[C@H](CO)[C@H](O)C1O (stereo partly specified)
inactive: [1] 0.995 | [2] 0.979 | [3] 1.01 | [4] 0.989 | [5] 0.997 | [15] 1 | [6] 1 | [7] 1 | [8] 1.22 | [9] 0.989 | [10] 0.99 | [11] 1 | [12] 0.996 | [13] 0.988

C/C(=N/O)c1sc2nc(C(F)(F)F)nn2c1C
inactive: [1] 0.954 | [16] 0.957 | [17] 1.01 | [18] 0.966 | [19] 0.975 | [20] 0.981 | [15] 0.956 | [6] 0.982 | [21] 0.89 | [22] 0.961 | [23] 0.974 | [24] 0.977 | [25] 0.997 | [26] 0.795 | [27] 0.953 | [28] 1.05 | [29] 0.86 | [30] 0.943 | [31] 0.963 | [32] 0.964 | [8] 1 | [33] 0.99 | [12] 0.962 | [34] 0.989 | [35] 0.96 | [14] 1.02 | [36] 0.851 | [37] 0.962

Cc1c(C(=O)Sc2ccc(F)cc2F)sc2nc(C(F)(F)F)nn12
active: S. cerevisiae deletion strains, locus YAR019C, strain CDC15, stronger effect = lower value 0.0973 | S. cerevisiae deletion strains, locus YBL105C, strain PKC1, stronger effect = lower value 0.0839 | S. cerevisiae deletion strains, locus YBR135W, strain CKS1, stronger effect = lower value 0.105 | S. cerevisiae deletion strains, locus YBR136W, strain MEC1, stronger effect = lower value 0.0954 | S. cerevisiae deletion strains, locus YBR160W, strain CDC28, stronger effect = lower value 0.0992 | S. cerevisiae deletion strains, locus YDL017W, strain CDC7, stronger effect = lower value 0.0838 | S. cerevisiae deletion strains, locus YDL028C, strain MPS1, stronger effect = lower value 0.38 | [17] 0.0962 | S. cerevisiae deletion strains, locus YDL108W, strain KIN28, stronger effect = lower value 0.105 | S. cerevisiae deletion strains, locus YDL132W, strain cdc53, stronger effect = lower value 0.0969 | S. cerevisiae deletion strains, locus YDL214C, strain PRR2, stronger effect = lower value 0.103 | S. cerevisiae deletion strains, locus YDR052C, strain DBF4, stronger effect = lower value 0.102 | S. cerevisiae deletion strains, locus YDR054C, strain cdc34, stronger effect = lower value 0.0939 | S. cerevisiae deletion strains, locus YDR226W, strain ADK1, stronger effect = lower value 0.105 | S. cerevisiae deletion strains, locus YDR477W, strain SNF1, stronger effect = lower value 0.107 | S. cerevisiae deletion strains, locus YER123W, strain YCK3, stronger effect = lower value 0.111 | S. cerevisiae deletion strains, locus YER133W, strain GLC7, stronger effect = lower value 0.106 | S. cerevisiae deletion strains, locus YFL009W, strain cdc4, stronger effect = lower value 0.102 | S. cerevisiae deletion strains, locus YFL029C, strain CAK1, stronger effect = lower value 0.101 | S. cerevisiae deletion strains, locus YFR003C, strain YPI1, stronger effect = lower value 0.45 | S. cerevisiae deletion strains, locus YFR019W, strain FAB1, stronger effect = lower value 0.107 | S. cerevisiae deletion strains, locus YFR028C, strain CDC14, stronger effect = lower value 0.0976 | S. cerevisiae deletion strains, locus YGR040W, strain KSS1, stronger effect = lower value 0.0958 | S. cerevisiae deletion strains, locus YGR052W, strain FMP48, stronger effect = lower value 0.106 | S. cerevisiae deletion strains, locus YGR092W, strain DBF2, stronger effect = lower value 0.116 | [21] 0.103 | [38] 0.101 | S. cerevisiae deletion strains, locus YHR082C, strain KSP1, stronger effect = lower value 0.133 | S. cerevisiae deletion strains, locus YHR205W, strain SCH9, stronger effect = lower value 0.000493 | S. cerevisiae deletion strains, locus YIL147C, strain SLN1, stronger effect = lower value 0.488 | [39] 0.0913 | S. cerevisiae deletion strains, locus YJL128C, strain PBS2, stronger effect = lower value 0.0913 | S. cerevisiae deletion strains, locus YJL157C, strain FAR1, stronger effect = lower value 0.0866 | S. cerevisiae deletion strains, locus YJR016C, strain ILV3, stronger effect = lower value 0.0901 | S. cerevisiae deletion strains, locus YJR066W, strain TOR1 (second series), stronger effect = lower value 0.0917 | [40] 0.122 | S. cerevisiae deletion strains, locus YKL048C, strain ELM1, stronger effect = lower value 0.131 | S. cerevisiae deletion strains, locus YKL067W, strain YNK1, stronger effect = lower value 0.108 | S. cerevisiae deletion strains, locus YKL101W, strain HSL1, stronger effect = lower value 0.0974 | S. cerevisiae deletion strains, locus YKL193C, strain SDS22, stronger effect = lower value 0.101 | S. cerevisiae deletion strains, locus YKL203C, strain TOR2, stronger effect = lower value 0.103 | [41] 0.145 | S. cerevisiae deletion strains, locus YLR133W, strain CKI1, stronger effect = lower value 0.0966 | S. cerevisiae deletion strains, locus YLR403W, strain SFP1, stronger effect = lower value -0.00147 | S. cerevisiae deletion strains, locus YML070W, strain DAK1, stronger effect = lower value 0.103 | S. cerevisiae deletion strains, locus YMR001C, strain CDC5, stronger effect = lower value 0.0979 | S. cerevisiae deletion strains, locus YMR205C, strain PFK2 (second series), stronger effect = lower value 0.101 | S. cerevisiae deletion strains, locus YMR277W, strain FCP1, stronger effect = lower value 0.1 | S. cerevisiae deletion strains, locus YNL006W, strain LST8, stronger effect = lower value 0.0889 | S. cerevisiae deletion strains, locus YNL020C, strain ARK1, stronger effect = lower value 0.0935 | S. cerevisiae deletion strains, locus YNL161W, strain CBK1, stronger effect = lower value 0.0956 | [42] 0.104 | S. cerevisiae deletion strains, locus YNL207W, strain RIO2, stronger effect = lower value 0.214 | S. cerevisiae deletion strains, locus YNL222W, strain SSU72, stronger effect = lower value 0.102 | S. cerevisiae deletion strains, locus YNL307C, strain MCK1 (second series), stronger effect = lower value 0.105 | S. cerevisiae deletion strains, locus YOL078W, strain AVO1, stronger effect = lower value 0.101 | S. cerevisiae deletion strains, locus YOL136C, strain PFK27, stronger effect = lower value 0.0958 | S. cerevisiae deletion strains, locus YOR061W, strain CKA2, stronger effect = lower value 0.12 | S. cerevisiae deletion strains, locus YOR119C, strain RIO1, stronger effect = lower value 0.116 | [43] 0.103 | S. cerevisiae deletion strains, locus YOR329C, strain SCD5, stronger effect = lower value 0.0884 | S. cerevisiae deletion strains, locus YPL031C, strain PHO85, stronger effect = lower value 0.0971 | S. cerevisiae deletion strains, locus YPL153C, strain RAD53, stronger effect = lower value 0.102 | S. cerevisiae deletion strains, locus YPL204W, strain HRR25, stronger effect = lower value 0.111 | S. cerevisiae deletion strains, locus YPL209C, strain IPL1, stronger effect = lower value 0.0875 | [44] 0.124 | S. cerevisiae deletion strains, locus YPR025C, strain CCL1, stronger effect = lower value 0.0998 | S. cerevisiae deletion strains, locus YPR106W, strain ISR1, stronger effect = lower value 0.109 | S. cerevisiae deletion strains, locus YPR111W, strain DBF20, stronger effect = lower value 0.169 | S. cerevisiae deletion strains, strain NNK1, stronger effect = lower value 0.105 | S. cerevisiae deletion strains, strain TSCII, stronger effect = lower value 0.104

C=CC1(C)CC(=O)C2(O)C(C)(O1)C(OC(C)=O)C(O)C1C(C)(C)CCC(O)C12C (stereo unspecified)
inactive: [2] 0.968 | [3] 0.985 | [19] 1 | [4] 0.969 | [5] 0.986 | [15] 0.996 | [25] 0.992 | [8] 1.02 | [9] 1.02 | [10] 0.994 | [11] 0.99 | [12] 0.985 | [13] 1.01 | [35] 0.994 | [14] 0.998

CSc1nc2cc(Oc3cccc(Cl)c3Cl)c(Cl)cc2[nH]1
active: [21] 0.11 | [38] 0.119 | [39] 0.114 | [40] 0.0117 | [41] 0.156 | [42] 0.000876 | [43] 0.125 | [44] 0.138

CSc1nc2ccccc2[nH]1
inactive: [1] 0.987 | [16] 0.996 | S. cerevisiae deletion strains, locus YCL061C, strain MRC1, stronger effect = lower value 0.992 | [17] 0.999 | [18] 0.948 | [19] 1.02 | [20] 0.936 | [15] 0.99 | [21] 1.03 | [22] 0.969 | [23] 0.973 | [24] 1 | [25] 0.956 | S. cerevisiae deletion strains, locus YKL190W, strain CNB1, stronger effect = lower value 0.984 | [26] 1.01 | [27] 0.983 | [28] 0.895 | [29] 1.01 | [30] 0.96 | [31] 0.99 | [32] 1.02 | [7] 0.89 | [8] 1.02 | [33] 0.95 | [12] 0.977 | [34] 0.923 | [35] 1.03 | [14] 0.944 | [36] 0.973 | [37] 0.981
